From PubChem BioAssay (Tox21)
Inconclusive results are not listed. A number with no mark means an inactive call. Active and inactive are the calls of the source. Calls follow the shape of the full dose curve.

Assay: p53 small molecule agonists, cell-based qHTS assay: qHTS cell viability counter screen (AID 1963581); also: nearly all actives have a fitted effect of over 45% in size
Settings: p53RE-bla HCT-116 viability, ATP luminescence, 16 h; series mostly up to 66 µM; activity change, negative = cytotoxicity: at the top concentration
Excerpt: National Center for Advancing Translational Sciences [NCATS]
Division of Preclinical Innovation [DPI]
U.S. Environmental Protection Agency [EPA]
National Institutes of Environmental Health Sciences [NIEHS]
National Toxicology Program [NTP]
U.S. Food and Drug Administration [FDA]
p53, a tumor suppressor protein, is activated following cellular insult, including DNA damage and other cellular stresses. The activation of p53 regulates cell fate by inducing DNA repair, cell cycle arrest, apoptosis, or cellular senescence. The activation of p53, therefore, is a good indicator of DNA damage and other cellular stresses. The CellSensor p53RE-bla HCT-116 cell line (Invitrogen) contains a stably integrated beta-lactamase reporter gene under control of the p53 response elements. The activation of the reporter gene under culture conditions can be detected by fluorescence intensity. This cell line was used to screen the Tox21 compound library in a 1536-well plate format and to identify agonists that activate the p53 signaling pathway. The cytotoxicity of the Tox21 compound library against the p53 RE-bla HCT-116 cell line was tested in parallel by measuring the intra cellular ATP content in the same wells.
Tox21 Assay Protocol Summary:
The p53RE-bla cells were dispensed at 4,000 cells/5 ul/well in 1536-well black wall/clear bottom plates using a Multidrop dispenser. After the assay plates were incubated at a 37 C/5% CO2 incubator for 5 hours, 23 nL of compounds dissolved in DMSO, positive controls or DMSO only was transferred to the assay plate by a pin tool. The plates were incubated at 37 C for 16 hours. After 1 uL of LiveBLAzerTM B/G FRET substrate was added using a Flying Reagent Dispenser, the plates were incubated at room temperature for 2 hours, and fluorescence intensity was measured by an Envision plate reader. For cell viability readout that measures cytotoxicity, 4 ul/well of CellTiter-Glo reagent was added into the assay plates using a Flying Reagent Dispenser. After 30 min incubation at room temperature, the luminescence intensity in the plates was measured using a ViewLux plate reader.
% is scaled to controls: 0 for no effect and ±100 for the full control effect.

| Compound | Potency | activity change, negative = cytotoxicity |
| --- | --- | --- |
| O=[N+]([O-])c1ccc2nc[nH]c2c1 | inactive | – |
| CCOCOCC | – | -20.2% |
| O=[N+]([O-])c1cncn1CCN1CCOCC1 | – | 1.63% [at 30.3 µM] |
| CCCC(C)CCC(C)=O (stereo not given) | – | 5.89% |
| CN(C)CCCNCCC#N | – | -0.0336% |
| NC(=O)NNC(N)=O | – | 28% |
| CCCCCCCCCCCCCCCC(=O)OC | – | 2.56% [at 13.5 µM] |
| C=CC(=O)NC(C)C | – | 0% |
| Cc1ccc(C(C)C)cc1O | – | -15.1% |
| CC(C)CC(=O)O | – | -2.99% |
| CC(=O)O[C@]1(C(C)=O)CC[C@H]2[C@@H]3C=C(C)C4=CC(=O)CC[C@]4(C)[C@H]3CC[C@@]21C | inactive | – |
| O=C(c1ccccc1O)c1ccccc1O | – | 1.4% |
| O=c1c(-c2ccc(O)cc2)coc2cc(O)ccc12 | inactive | – |
| CCOC(OCC)OCC | – | -14.7% |
| OC[C@H]1O[C@@H]2O[C@H]3[C@H](O)[C@@H](O)[C@@H](O[C@H]4[C@H](O)[C@@H](O)[C@@H](O[C@H]5[C@H](O)[C@@H](O)[C@@H](O[C@H]6[C@H](O)[C@@H](O)[C@@H](O[C@H]7[C@H](O)[C@@H](O)[C@@H](O[C@H]8[C@H](O)[C@@H](O)[C@@H](O[C@H]1[C@H](O)[C@H]2O)O[C@@H]8CO)O[C@@H]7CO)O[C@@H]6CO)O[C@@H]5CO)O[C@@H]4CO)O[C@@H]3CO | inactive | – |
| S=C(NC1CCCCC1)NC1CCCCC1 | inactive | – |
| CCCCN(CCCC)CCCCCCN(CCCC)CCCC | – | -4.25% |
| N#CC1(O)CCCCC1 | – | -7.65% |
| CCOC(=O)c1cc(=O)c2c(OCC(COc3cccc4oc(C(=O)OCC)cc(=O)c34)OC(=O)[C@@H](N)CCCCN)cccc2o1 | – | 0.723% [at 30.3 µM] |
| CCCOCCO | inactive | – |

| Compound | Potency | activity change, negative = cytotoxicity |
| --- | --- | --- |
| Cc1cccc(Nc2ccccc2C(=O)O)c1C | inactive | – |
| Nc1ncnc2c1ncn2Cc1c(F)cccc1Cl | – | -1.44% [at 30.3 µM] |
| CCOC(=O)CC(C)=O | – | -1.62% |
| C[Si](C)(C)Cl | – | 6.13% |
| CC(=O)OCC(=O)[C@@]1(O)CC[C@H]2[C@@H]3CCC4=CC(=O)C=C[C@]4(C)[C@H]3[C@@H](O)C[C@@]21C | – | 0.224% [at 30.3 µM] |
| CC(C)CCOC(=O)c1ccccc1 | – | 7.16% |
| CC(C)(C)OC(=O)c1cccc(N)c1 | – | 7.46% |
| OCCC(F)(F)C(F)(F)C(F)(F)C(F)(F)C(F)(F)C(F)(F)F | – | -9.78% |
| CCc1ccc(C=O)cc1 | – | -7.26% |
| COC(=O)CC(C(C)=O)C(=O)OC (stereo not given) | – | -13% |
| c1cnc2cc3c(cc2n1)C1CNCC3C1 | – | 2.58% [at 30.3 µM] |
| N#CCc1cccc(C(F)(F)F)c1 | – | -8.27% |
| CC(C)CC=O | – | -10.6% |
| COC(=O)N[C@H](C(=O)N[C@@H](Cc1ccccc1)[C@@H](O)CN(Cc1ccc(-c2ccccn2)cc1)NC(=O)[C@@H](NC(=O)OC)C(C)(C)C)C(C)(C)C | – | 5.09% [at 30.3 µM] |
| CCOCCOCC | – | -6.93% |
| COc1ccc(OC)c(C(O)CNC(=O)CN)c1 (stereo not given) | inactive | – |
| Nc1cc(S(=O)(=O)O)cc2cc(S(=O)(=O)O)cc(O)c12 | inactive | – |
| Nc1cc(=O)[nH]c(N)n1 | – | 0.0175% [at 30.3 µM] |
| O=C(O)Cc1cccc(-c2cc(CCCCCCc3ccc(O[C@H]4O[C@H](CO)[C@@H](O)[C@H](O)[C@@H]4O)c(-c4cccc(CC(=O)O)c4)c3)ccc2O[C@H]2O[C@H](CO)[C@@H](O)[C@H](O)[C@@H]2O)c1 | – | -10.7% [at 0.249 µM] |
| OCC1CC2CC1C1CCC(CO)C21 (stereo not given) | – | -7.85% |
